Assay [1] can be described thus: binders of probe aFSTL3 on microarray, primary screen, stem cell growth factor project, biochemical, small-molecule microarray, fluorescence 635/667 (AID 1064).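 Also: measures binding of the biotinylated anti-FSTL3 antibody to printed compounds.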 The note with it: higher = more signal.
Assay [2] is described as follows: binders from COS7 lysate, DM2A8 probe, primary screen, torsin A project, cell lysate, small-molecule microarray, fluorescence 635/667 (AID 1065). The note with it: higher = more signal, COS7 lysate expressing mutant human TOR1A.
Assay [3] in a line: binders of probe aFGF2 on microarray, primary screen, stem cell growth factor project, biochemical, small-molecule microarray, fluorescence 635/667 (AID 1067).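 Also: measures binding of biotinylated aFGF2 protein to printed compounds on slides; z-score merges feature fluorescence and signal-to-noise across triplicate slides.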 The note with it: higher = more signal.
A short description of assay [4]: binders of probe aFGF10 on microarray, primary screen, stem cell growth factor project, biochemical, small-molecule microarray, fluorescence 635/667 (AID 1071).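 Also: score merges 667 nm spot intensity and signal to noise from triplicate slides.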 The following applies: higher = more signal.
For assay [5], the target named is Neurogenic locus notch homolog protein 2 (Homo sapiens) (UniProt Q04721). Kind of assay: Notch2 binders on small-molecule microarrays, primary screen, biochemical, small-molecule microarray, 635 nm fluorescence, stem cell growth factors (AID 1073). The note with it: Notch2 binding, higher = more signal.
Assay [6] has as its target Pro-neuregulin-1, membrane-bound isoform (Homo sapiens) (UniProt Q02297). In words: NRG1 binders on small-molecule microarrays, primary screen, psychiatric disease protein project, biochemical, small-molecule microarray, fluorescence 635/667 (AID 1075).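 Also: score combines 667 nm spot fluorescence with signal to noise.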 The following applies: NRG1 binding, 635 nm fluorescence, higher = more signal.
In assay [7] the test system is Neuregulin-1 EGF-like domain. Kind of assay: binders of neuregulin-1 EGF-like domain, primary screen, biochemical, small-molecule microarray, 635 nm fluorescence (AID 1081).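 Also: binding of the protein to compounds printed on small-molecule microarray slides.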 The following applies: small-molecule microarray binding, higher = more signal.
Assay [8] is described as follows: FRG1 promoter luciferase signal modulators, primary screen, FRG1 inhibition for FSHD, cell-based, C2C12 myotubes, firefly/Renilla luciferase, luminescence (AID 1084). The note with it: higher = more signal, called active from +8 up or from −8 down.
The nature of assay [9]: binders of probe aFST on microarray, primary screen, stem cell growth factor project, biochemical, small-molecule microarray, fluorescence 635/667 (AID 1086).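 Also: score merges 667 nm fluorescence with signal-to-noise of each printed compound spot.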 The note with it: higher = more signal.
A short description of assay [10]: binders of probe aHhip on microarray, primary screen, stem cell growth factor project, biochemical, small-molecule microarray, fluorescence 635/667 (AID 1087).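 Also: score merges spot fluorescence at 667nm with spot signal to noise ratio.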 The following applies: higher = more signal.
The subject of assay [11] is PRMT1 (protein arginine N-methyltransferase 1). In words: PRMT1 binders on small-molecule microarrays, primary screen, biochemical, small-molecule microarray, 635 nm fluorescence (AID 1088).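 Also: binding of Prmt1 protein to compounds spotted on small-molecule microarray slides.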 The note with it: small-molecule microarray binding, higher = more signal.
The nature of assay [12]: yeast growth modulation, basal conditions, primary screen, YJM789 clinical isolate, OD600, 24 h (AID 1089).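 Also: growth of clinical yeast isolate S. cerevisiae YJM 789 seeded 1000 cells per well; test concentration not given here.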 The note with it: S. cerevisiae YJM789 growth, higher = more signal, called active from +8 up or from −8 down.
Assay [13] can be described thus: fission yeast growth modulation, primary screen, strain 972, OD600, 24 h, no modulator (AID 1090).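 Also: basal condition with compound alone and no growth modifier present; test concentration not given here.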 The following applies: S. pombe 972 growth, higher = more signal, called active from +8 up or from −8 down.
Assay [14] is described as follows: S. cerevisiae growth modulation with rapamycin, primary screen, strain BY4716, OD600, 96 h (AID 1091). Also: test concentration not given here. The note with it: higher = more signal, called active from +8 up or from −8 down.
The target in assay [15] is Torsin-1A-interacting protein 2 (Homo sapiens) (UniProt Q8NFQ8). In words: LULL1 binders on small-molecule microarray, primary screen, cell lysate, human LULL1 lysate, 635/667 nm fluorescence (AID 1092).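 Also: score merges per-feature 667 nm fluorescence with signal-to-noise.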 The following applies: hLULL1 lysate binding, 635 nm fluorescence, higher = more signal.
The nature of assay [16]: E. coli growth modulation, two-sided OD650, primary screen, E. coli filamentation project, strain DRC41, 24 h (AID 1093).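 Also: MC1000 strain lacking acrAB efflux and sulA so SOS filamentation is blocked; test concentration not given here.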 The following applies: OD650, 24 h, higher = more signal, called active from +8 up or from −8 down.
Assay [17] in a line: small-molecule microarray binders of probe aLefty2, primary screen, biochemical, biotinylated probe, 635/667 nm fluorescence (AID 1094).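 Also: score merges spot fluorescence near 667 nm with spot signal-to-noise ratio.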 The following applies: higher = more signal.
Assay [18] deals with Noggin (protein binding on small-molecule microarray). In words: Noggin binders on small-molecule microarray, primary screen, biochemical, 635/667 nm fluorescence (AID 1095).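 Also: score merges 667 nm feature fluorescence with signal to noise over triplicate slides.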 The following applies: 635 nm fluorescence, higher = more signal.
In assay [19] the target is Neurogenic locus notch homolog protein 3 (Homo sapiens) (UniProt Q9UM47). In words: NOTCH3 binders on small-molecule microarray, primary screen, biochemical, 635/667 nm fluorescence (AID 1096). The following applies: NOTCH3 binding, 635 nm fluorescence, higher = more signal.
Assay [20] in a line: small-molecule microarray binders of probe aEGFR, primary screen, biochemical, biotinylated probe, 635/667 nm fluorescence (AID 1097).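 Also: probe is a biotinylated anti-EGFR antibody binding compounds printed on slides; score combines fluorescence near 667 nm and signal to noise of each spot.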 The following applies: higher = more signal.

Activity calls are given as the source filed them.

Pro-neuregulin-1, membrane-bound isoform (Homo sapiens), sequence (Q02297 whole entry, looked up, the tested form may be a part, canonical isoform): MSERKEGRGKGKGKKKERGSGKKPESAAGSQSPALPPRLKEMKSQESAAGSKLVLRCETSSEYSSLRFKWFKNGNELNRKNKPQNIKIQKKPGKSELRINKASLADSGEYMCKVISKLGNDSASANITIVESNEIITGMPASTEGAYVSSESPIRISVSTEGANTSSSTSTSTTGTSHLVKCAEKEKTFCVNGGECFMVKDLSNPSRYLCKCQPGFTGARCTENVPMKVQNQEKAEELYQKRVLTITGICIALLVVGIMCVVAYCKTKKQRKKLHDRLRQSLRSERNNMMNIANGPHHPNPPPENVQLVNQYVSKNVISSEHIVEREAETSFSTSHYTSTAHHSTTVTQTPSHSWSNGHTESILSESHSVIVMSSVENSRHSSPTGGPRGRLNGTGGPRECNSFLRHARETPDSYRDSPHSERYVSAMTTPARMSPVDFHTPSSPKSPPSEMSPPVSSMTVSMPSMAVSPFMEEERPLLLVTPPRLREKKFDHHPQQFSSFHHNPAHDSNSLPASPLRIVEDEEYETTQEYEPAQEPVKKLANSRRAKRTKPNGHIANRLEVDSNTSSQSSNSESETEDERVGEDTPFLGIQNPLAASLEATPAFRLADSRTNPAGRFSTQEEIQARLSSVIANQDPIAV
Torsin-1A-interacting protein 2 (Homo sapiens), sequence (Q8NFQ8 whole entry, looked up): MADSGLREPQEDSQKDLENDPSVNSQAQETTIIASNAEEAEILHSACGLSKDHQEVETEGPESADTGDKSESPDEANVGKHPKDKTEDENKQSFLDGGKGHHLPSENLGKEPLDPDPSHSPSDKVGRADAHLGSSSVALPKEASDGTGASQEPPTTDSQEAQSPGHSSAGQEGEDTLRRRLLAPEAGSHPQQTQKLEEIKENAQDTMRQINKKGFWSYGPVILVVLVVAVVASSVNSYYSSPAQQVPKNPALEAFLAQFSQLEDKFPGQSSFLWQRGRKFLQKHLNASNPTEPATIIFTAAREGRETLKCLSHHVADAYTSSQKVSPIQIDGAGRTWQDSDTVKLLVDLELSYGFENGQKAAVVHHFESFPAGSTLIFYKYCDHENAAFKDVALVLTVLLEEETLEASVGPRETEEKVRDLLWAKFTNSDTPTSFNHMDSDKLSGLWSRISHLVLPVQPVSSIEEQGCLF
Neurogenic locus notch homolog protein 3 (Homo sapiens), sequence (Q9UM47 whole entry, looked up): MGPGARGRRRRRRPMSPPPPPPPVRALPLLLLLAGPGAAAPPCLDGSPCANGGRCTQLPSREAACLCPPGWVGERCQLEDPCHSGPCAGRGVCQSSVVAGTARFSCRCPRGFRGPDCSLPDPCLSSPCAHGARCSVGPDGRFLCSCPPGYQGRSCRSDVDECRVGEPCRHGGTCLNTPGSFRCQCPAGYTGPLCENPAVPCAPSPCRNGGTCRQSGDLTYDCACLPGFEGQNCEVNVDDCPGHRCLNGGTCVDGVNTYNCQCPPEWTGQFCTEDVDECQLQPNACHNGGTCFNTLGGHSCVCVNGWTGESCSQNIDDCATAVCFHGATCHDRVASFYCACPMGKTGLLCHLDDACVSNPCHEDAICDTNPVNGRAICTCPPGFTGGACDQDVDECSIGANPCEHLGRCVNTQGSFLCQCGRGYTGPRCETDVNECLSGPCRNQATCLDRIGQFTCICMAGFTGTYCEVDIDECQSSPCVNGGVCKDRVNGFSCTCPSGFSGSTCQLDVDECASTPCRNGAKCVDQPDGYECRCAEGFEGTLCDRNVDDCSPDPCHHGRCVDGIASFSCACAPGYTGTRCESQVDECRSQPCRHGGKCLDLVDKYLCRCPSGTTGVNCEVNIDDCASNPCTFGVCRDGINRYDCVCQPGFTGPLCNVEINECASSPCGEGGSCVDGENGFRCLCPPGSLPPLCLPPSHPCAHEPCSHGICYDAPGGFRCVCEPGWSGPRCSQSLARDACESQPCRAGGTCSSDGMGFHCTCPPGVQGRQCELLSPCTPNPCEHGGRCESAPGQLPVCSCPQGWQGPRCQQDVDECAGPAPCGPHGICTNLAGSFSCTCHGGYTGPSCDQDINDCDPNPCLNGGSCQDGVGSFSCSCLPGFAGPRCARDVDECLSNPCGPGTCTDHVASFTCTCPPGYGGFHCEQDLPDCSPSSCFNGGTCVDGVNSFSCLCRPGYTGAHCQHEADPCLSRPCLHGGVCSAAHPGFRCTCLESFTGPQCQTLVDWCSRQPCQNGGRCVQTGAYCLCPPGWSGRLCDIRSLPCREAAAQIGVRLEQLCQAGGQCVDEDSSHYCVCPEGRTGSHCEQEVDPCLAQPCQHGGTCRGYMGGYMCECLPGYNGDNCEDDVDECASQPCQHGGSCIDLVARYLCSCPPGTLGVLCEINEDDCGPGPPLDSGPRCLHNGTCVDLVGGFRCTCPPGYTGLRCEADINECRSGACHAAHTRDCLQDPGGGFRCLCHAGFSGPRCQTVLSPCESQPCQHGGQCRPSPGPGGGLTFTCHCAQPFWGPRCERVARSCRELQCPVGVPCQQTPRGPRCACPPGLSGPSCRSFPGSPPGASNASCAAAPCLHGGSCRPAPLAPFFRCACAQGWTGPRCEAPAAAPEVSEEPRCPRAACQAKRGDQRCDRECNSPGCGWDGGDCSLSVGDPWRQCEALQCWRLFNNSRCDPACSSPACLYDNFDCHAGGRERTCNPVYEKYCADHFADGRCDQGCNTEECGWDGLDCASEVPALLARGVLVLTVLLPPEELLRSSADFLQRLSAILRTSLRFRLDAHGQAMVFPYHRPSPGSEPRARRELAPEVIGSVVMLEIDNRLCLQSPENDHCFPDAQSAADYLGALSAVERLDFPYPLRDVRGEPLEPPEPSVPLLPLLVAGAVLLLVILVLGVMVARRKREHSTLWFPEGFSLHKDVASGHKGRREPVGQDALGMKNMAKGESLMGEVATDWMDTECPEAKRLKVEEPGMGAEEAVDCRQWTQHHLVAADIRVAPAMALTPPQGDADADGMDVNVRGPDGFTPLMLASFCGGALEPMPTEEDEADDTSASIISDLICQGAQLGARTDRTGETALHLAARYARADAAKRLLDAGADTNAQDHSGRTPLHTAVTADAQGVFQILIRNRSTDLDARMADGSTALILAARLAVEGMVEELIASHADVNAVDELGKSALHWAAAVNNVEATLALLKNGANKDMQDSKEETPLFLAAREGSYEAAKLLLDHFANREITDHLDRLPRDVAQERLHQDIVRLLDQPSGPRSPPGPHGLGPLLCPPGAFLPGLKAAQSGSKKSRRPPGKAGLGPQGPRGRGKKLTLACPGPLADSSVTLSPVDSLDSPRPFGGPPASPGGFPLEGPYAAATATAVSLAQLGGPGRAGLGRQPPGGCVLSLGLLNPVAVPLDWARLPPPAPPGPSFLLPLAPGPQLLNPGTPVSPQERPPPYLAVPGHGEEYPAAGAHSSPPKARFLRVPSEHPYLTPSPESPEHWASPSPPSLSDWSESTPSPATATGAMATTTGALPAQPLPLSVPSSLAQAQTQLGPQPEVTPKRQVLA

Turning to `O=P(NCC1(CC2(c3ccccc3)CO2)CC1)(c1ccccc1)c1ccccc1` (stereo not given), the composite z-score in [1] is 0.565; in assay [2], -0.856; in [3] it was 0.218; in assay [4], 0.315; in assay [5], -0.401; in assay [6], 1.06. For the same molecule, the composite z-score is 0.619 in [7]; -0.0087 in assay [9]; 0.275 in assay [10]; -0.878 in [11]; 3.14 in assay [15]; -0.132 in [17]. Besides, the composite z-score in [18] was -1.44; in assay [19], -1.19; in assay [20], -0.207. The z-score in assay [8] was -1.59 (inactive); in assay [12], -0.468 (inactive); in assay [13], 1.08 (inactive); in [14], 0.236 (inactive); in assay [16] it was 0.31 (inactive).

For `Cc1ccc([C@H]2C(C(=O)O)=C[C@@H](C(C)C)N2S(=O)(=O)c2ccc(C)cc2)cc1`, the composite z-score in assay [1] is -0.0974; in [2], -0.304; in [3], -0.0667; in assay [4], 0.163; in assay [5] it was 1.14; in [6] it was 1.19. The composite z-score in [7] is 1.31; in assay [9] it was 0.384; in assay [10] it was -0.287; in [11], 0.425; in [15], 3.51; in assay [17], -0.0598. Besides, the composite z-score in assay [18] was -0.0681; in [19], 0.412; in assay [20], -0.0457. Besides, the z-score in [8] was -1.57 (inactive); in [12], -0.763 (inactive); in assay [13], 0.0459 (inactive); in assay [14] it was -0.128 (inactive); in [16], -0.678 (inactive).

With `COC(=O)[C@@]1(Cc2ccc(F)cc2)[C@H]2c3cc(C(=O)N(C)C)n(CCc4c[nH]c5ccc(OC)cc45)c3C[C@H]2CN1C(=O)c1ccccc1`, the composite z-score amounted to 1.1 in [1]; 1.29 in assay [2]; 0.181 in assay [3]; 0.175 in assay [4]; 1.37 in assay [5]; 0.88 in assay [6]. Besides, the composite z-score is 1.36 in assay [7]; 1.34 in assay [9]; 0.836 in [10]; 0.84 in assay [11]; 3.17 in [15]; 0.809 in [17]. Moreover, the composite z-score in assay [18] is -0.682; in assay [19], 0.0599; in [20] it was 0.341. For the same molecule, the z-score in assay [8] is 1.59 (inactive); in assay [12] it was 0.12 (inactive); in [13], -0.331 (inactive); in assay [14], 0.342 (inactive); in assay [16], -1.47 (inactive).

For the molecule `COCCOC(=O)N1C(=O)[C@@]2(c3cc(C#CCCO)ccc31)[C@H](C(=O)NC[C@H](O)c1ccccc1)[C@H]1C(=O)O[C@H](c3ccccc3)[C@H](c3ccccc3)N1[C@@H]2c1ccc(OCCO)cc1`, the composite z-score in assay [1] is 0.664; in [2] it was 0.271; in assay [3], -0.114; in [4] it was 0.208; in assay [5] it was 1.08; in assay [6] it was 1.27. Further, the composite z-score is 1.16 in assay [7]; 0.152 in [9]; -0.11 in assay [10]; 1.54 in [11]; 3.11 in assay [15]; 0.0129 in [17]. The composite z-score in assay [18] was found to be 0.909; in assay [19] it was 1.05; in assay [20], 0.0634. Moreover, the z-score in assay [8] is 0.469 (inactive); in [12], 1.23 (inactive); in assay [13], 0.619 (inactive); in [14] it was 4.47 (inactive); in assay [16], 2.17 (inactive).

For `Cc1ccc(S[C@]2(C(=O)NCC(F)(F)F)CC(=O)N(C3Cc4ccccc4C3)[C@@H]2c2ccc(CO)cc2I)cc1`, the composite z-score in [1] is 1.27; in assay [2], 0.0708; in assay [3] it was -0.11; in assay [4], -0.433; in [5] it was -0.929; in assay [6], 0.569. Further, the composite z-score was 0.455 in assay [7]; -0.265 in assay [9]; 0.0024 in assay [10]; -0.535 in [11]; 1.18 in assay [15]; 0.157 in [17]. Moreover, the composite z-score in [18] was -0.883; in assay [19], -1.08; in [20], -0.255. Besides, the z-score in [8] is -0.92 (inactive); in assay [12] it was 0.0775 (inactive); in assay [13], -0.967 (inactive); in assay [14], 1.81 (inactive); in assay [16], -0.701 (inactive).

Source of the values: PubChem BioAssay.
